Reference: PubChem BioAssay AID1745848 (National Center for Advancing Translational Sciences (NCATS), 2022)
The campaign covered roughly 2,100 compounds. About 940 (45%) were called active. Roughly 48% stayed inconclusive and do not appear here. So high a share suggests a set chosen from earlier hits. Some of the results follow. Values without a mark were called inactive. The call rests on the fitted dose curve; in most records, active means well fitted inhibition curve with a large enough effect; inconclusive means small, poorly fitted or top-dose-only effect; inactive means no such curve, though single readings can be large or run the other way.

Assay: Confirmatory qHTS for Inhibitors of ATXN expression; further: nearly all actives have a fitted effect of over 65% in size;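 on activity change, negative = inhibition: 0% = DMSO vehicle wells and -100% = medium-only wells without cells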
Settings: ATXN2-luciferase reporter cells, luminescence, 24 h; series mostly up to 11.5 µM; activity change, negative = inhibition: at the top concentration
Procedure, shortened: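 A titration, incubated 24 h with reporter cells expressing ATXN2-luciferase. Luminescence (SteadyGlo) gives ATXN2 expression, multiplexed GF-AFC fluorescence gives viability; normalised to DMSO and medium-only wells.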
Potency means the concentration at half of the fitted maximal effect.

Compound	Potency	activity change, negative = inhibition
O=C(CCCN1C(=O)S/C(=C\c2ccccc2)C1=O)NNC(=O)c1ccccc1O	2.24 µM (active)	
Cc1ccc(Cl)cc1-c1ccc(C=Nc2ccc(N3CCOCC3)cc2)o1	12.6 µM (active)	
c1cc2c(cc1-c1cnc3n1CCC3)OCCO2	12.6 µM (active)	
CCc1nc2ccccc2c(C(=O)OCC(=O)Nc2ccc(NC(C)=O)cc2)c1C		-25.1%
COc1cccc(CNc2nc(NCc3ccccc3)nc3ccsc23)c1	15.8 µM (active)	
O=C(CSc1ccc2ccccc2c1)Nc1nc2ccccc2[nH]1	2.82 µM (active)	
CCN(CC)C(=O)C1=C(C)N(CCC2=CCCCC2)C(=O)C(CC(=O)NC(c2ccccc2)c2ccccc2)C1 (centres undefined)		-19.3%
COc1ccc(/C=C2\SC(=S)N(CCCC(=O)Nc3ccccn3)C2=O)cc1OC	14.1 µM (active)	
N#CC1=C(N)N2C(=C(C#N)C1c1cccc(Br)c1)Nc1ccccc12 (centres undefined)	3.16 µM (active)	
OCCN1CCN(C2CCC(c3ccc(F)cc3)c3ccc(F)cc32)CC1 (centres undefined)	25.1 µM (active)	
CN(C)C(=O)CSc1nc(-c2ccccc2)nc2c1CCCC2	17.8 µM (active)	
CC[C@H]1CN2CCc3cc(OC)c(OC)cc3[C@@H]2C[C@@H]1C[C@H]1NCCc2cc(OC)c(OC)cc21	0.0447 µM (active)	
CCc1ccc(-c2csc(NC(=O)C3CC(=O)N(c4ccc5c(c4)OCCO5)C3)n2)cc1 (centres undefined)	11.2 µM (active)	
Cc1cc(C)c2nc(NNC(=O)c3ccc(S(=O)(=O)N4CCc5ccccc5C4)cc3)sc2c1	3.16 µM (active)	
CC[C@H]1CN2CCc3cc(OC)c(OC)cc3C2C[C@@H]1C[C@H]1NCCc2cc(OC)c(OC)cc21 (some centres undefined)	0.316 µM (active)	
COc1ccccc1NC(=S)NC(=O)c1ccc(Cn2cc(Br)cn2)cc1		-19.7% [at 57.5 µM]
CCN(CC)CCn1c2ccccc2c2cnc(N)c(C#N)c21	1.58 µM (active)	
COc1ccc(CC(N)c2csc(Nc3ccc(C(=O)c4ccccc4)cc3)n2)cc1 (centres undefined)		-34.6%
Cc1cc(C)nc(N/N=C2/CCCC/C2=C\c2ccccc2)n1	2.82 µM (active)	
Oc1c(C(c2ccccn2)N2CCC(Cc3ccccc3)CC2)cc(Cl)c2cccnc12 (centres undefined)	28.2 µM (active)	
O=C(NC1=CC(=O)c2ccccc2C1=O)c1ccccc1	14.1 µM (active)	
Cc1ccc2[nH]c(=O)c(CN(CCCN(C)C)C(=O)Nc3cccc(Cl)c3)cc2c1	22.4 µM (active)	
CCc1nnc(NC(=O)c2ccc(S(=O)(=O)N(C)Cc3ccccc3)cc2)o1	20 µM (active)	

Compound	Potency	activity change, negative = inhibition
COc1cc(OC)c(OC)cc1/C=C1\CC(C)C/C(=C\c2cc(OC)c(OC)cc2OC)C1=O (centres undefined)	14.1 µM (active)	
O=C(c1ccco1)N1CCN(c2ncnc3scc(-c4cccs4)c23)CC1		-20.8%
CCOc1ccc(-n2c(-c3ccccc3)c[n+]3c2CCCCC3)cc1	8.91 µM (active)	
CCC(=O)NC(c1ccc(OC)cc1)c1cc(Cl)c2cccnc2c1O (centres undefined)	3.16 µM (active)	
O=C(NNC(=O)C(c1ccccc1)c1ccccc1)c1ccccn1	3.16 µM (active)	
O=C(CCc1ccccc1)NC(c1cccs1)c1cc(Cl)c2cccnc2c1O (centres undefined)	2.24 µM (active)	
CC1CCCCN1S(=O)(=O)c1ccc(C(=O)Nc2nnc(-c3ccccc3Cl)o2)cc1 (centres undefined)	2.51 µM (active)	
O=C(N/N=C(\Cc1ncc[nH]1)c1ccccc1)c1ccncc1	10 µM (active)	
CCOc1ccc(NS(=O)(=O)c2ccc(C(=O)NNC(=O)c3ccccc3O)cc2)cc1	15.8 µM (active)	
COc1ccc(C2CC(c3cccc(Cl)c3)=NN2c2ccc(S(N)(=O)=O)cc2)cc1 (centres undefined)	25.1 µM (active)	
CCOC(=O)[C@H]1[C@H]2COc3ccc(OC)cc3[C@@H]2N2C(=O)c3cc(OC)c(OC)cc3NC(=O)[C@@]12C		-9.99%
O=C(Nc1c(Cl)cccc1Cl)Oc1cccc2cccnc12	10 µM (active)	
COc1ccc(Cc2[nH]n3c(=O)cc(C(C)C)nc3c2-c2ccccc2)cc1	8.91 µM (active)	
Cc1cc(C(=O)N/N=C/c2cc(Br)cc([N+](=O)[O-])c2O)c2ccccc2n1	3.16 µM (active)	
CCN(CC)S(=O)(=O)c1cccc(C(=O)N/N=C(\C)c2ccc(O)cc2O)c1	3.16 µM (active)	
COc1cnc(-c2ccccn2)nc1Oc1ccc(Cl)c2ccccc12	3.16 µM (active)	
O=C(c1cc(COc2cccc(C(F)(F)F)c2)on1)N1CCC(c2ccncc2)CC1		-5.04%
Cc1ccc2nc(SCc3ccc([N+](=O)[O-])cc3)[nH]c2c1		-6.34%
O=c1c2ccccc2sc2nc(CCl)nn12	3.16 µM (active)	
O=S(=O)(Nc1cccc2cccnc12)c1ccccc1	1.58 µM (active)	
Cn1c(CCc2nc3ccccc3[nH]2)nnc1SCC#N		-2.57% [at 57.5 µM]
CC(=O)c1ccc(NC(=O)COC(=O)c2c3c(nc4ccccc24)/C(=C\c2cccs2)CCC3)cc1	20 µM (active)	
Cc1cc(/C=N/n2c(COc3ccccc3)nc3ccccc3c2=O)c(O)c([N+](=O)[O-])c1	7.94 µM (active)	

Compound	Potency	activity change, negative = inhibition
COc1cc(OC)cc(-c2cc3nc(C)c(CCC(=O)O)c(C)n3n2)c1	0.562 µM (active)	
CCCCCC(=O)N/N=C(\C)c1ccccn1	0.501 µM (active)	
COc1ccc(-c2nc(NC(=O)C3CC(=O)N(c4ccc5c(c4)OCCO5)C3)sc2C)cc1 (centres undefined)	8.91 µM (active)	
O=C(CN1C(=O)c2ccccc2S1(=O)=O)Nc1ncc(Cl)cc1Cl	2.82 µM (active)	
COc1cccc(-c2cc3nc(-c4ccccc4)cc(N4CCN(C(=O)c5ccoc5)CC4)n3n2)c1	2.82 µM (active)	
Cc1[nH]c2ccccc2c1SCc1nnc(SCc2ccc(Cl)cc2)n1C	31.6 µM (active)	
NC(Cc1ccc(F)cc1)c1csc(Nc2cc(NCc3ccco3)ncn2)n1 (centres undefined)		40.8%
NC(N)=N/N=C/c1ccc2cccc(OCc3ccccc3)c2n1	10 µM (active)	
CCCC1CCC(c2ccc(C(=O)NN)cc2)CC1 (centres undefined)	2.82 µM (active)	
COC(/C(=N/O)c1ccc(Cl)cc1)c1ccccc1 (centres undefined)		-30% [at 57.5 µM]
O=C(Nc1ccccc1Cl)N1CCCN(c2nc(-c3ccccc3)ns2)CC1	15.8 µM (active)	
Cc1ccccc1NC(=O)CSc1n[nH]c(-c2ccccn2)n1	14.1 µM (active)	
NC(=O)N/N=C/c1c(O)ccc2oc3c(c12)CCCC3	14.1 µM (active)	
CC(=O)N1c2ccc(S(=O)(=O)N3CCC(C(=O)Nc4cccc(C(F)(F)F)c4)CC3)cc2CC1C (centres undefined)	14.1 µM (active)	
CC(CCc1ccccc1)NC(=O)c1ccc(C(=O)NC(C)CCc2ccccc2)cc1 (centres undefined)	1.58 µM (active)	
CCOC(=O)C1CCN(c2ncnc3c2cnn3-c2ccc(Cl)cc2)CC1	1.26 µM (active)	
Cc1cc(O)c(C(C)C)cc1N=Cc1ccccc1[N+](=O)[O-]		-14.8% [at 57.5 µM]
O=C(/C=C/c1ccccc1)NC(=S)NNC(=O)c1cnccn1	7.94 µM (active)	
O=C(CCCN1C(=O)/C(=C/c2ccccc2Cl)SC1=S)NNC(=O)c1ccc(Cl)cc1Cl	1.58 µM (active)	
CCn1c2ccccc2c2cc(/C=N/NC(=O)c3ccc(O)cc3)ccc21	2.24 µM (active)	
Cc1cccc(OCCCC(=O)Nc2nc3ccccc3[nH]2)c1	0.891 µM (active)	
Cn1cc(C(=O)c2ccc(Cl)cc2Cl)cc1C(=O)N/N=C(\N)COc1ccc(Cl)cc1	11.2 µM (active)	
COc1cc(/C=N/Nc2snc(SC)c2C#N)cc(OC)c1OC	3.16 µM (active)	

Compound	Potency	activity change, negative = inhibition
C=CCn1c(COc2ccccc2)nnc1SC(C)C(=O)N/N=C/c1cc(Cl)ccc1O (centres undefined)	3.98 µM (active)	
Cc1[nH]c(-c2ccc(F)cc2)cc1C(=O)N1CCN(c2ccc(Cl)cc2)CC1	25.1 µM (active)	
Cc1ccc(/C=C2\SC(=S)N(CCCC(=O)Nc3ccccc3C(=O)O)C2=O)cc1	2.24 µM (active)	
Cc1ccc(C(C)C)c(OCc2ccc(C(=O)N/N=C/c3ccc(O)c(O)c3)cc2)c1	2.51 µM (active)	
CCn1c2ccccc2c2cc(NC(=O)COC(=O)C3CCC(=O)N3)ccc21 (centres undefined)	11.2 µM (active)	
CCCCCCn1c2c(c(=N)c3c1CCC3)CCC2	3.98 µM (active)	
O=C(/C=C/c1ccccc1)c1cc(Br)ccc(=O)c1O	28.2 µM (active)	
Cn1c(SCC(=O)N/N=C/c2ccc([N+](=O)[O-])s2)nnc1-c1ccc(Cl)cc1	10 µM (active)	
O=C(CNC(=O)c1ccccc1Br)N/N=C/c1cc(Br)ccc1O	2 µM (active)	
NNC(=O)c1sc2cc(C(F)(F)F)cnc2c1-c1cccs1	28.2 µM (active)	
O=C1c2ccccc2NC(c2ccc(-c3cccc([N+](=O)[O-])c3)o2)N1O (centres undefined)	15.8 µM (active)	
COc1cccc(/C=N/NC(=O)c2cc3c(OC)cccc3[nH]2)c1O	2.24 µM (active)	
Cc1cc(C)cc(NC(=O)CCc2nc3sc4c(c3c(=O)[nH]2)CCCC4)c1	0.708 µM (active)	
C/C(=C\C(=O)c1ccc(Br)cc1)NNC(=O)c1ccc(O)cc1	14.1 µM (active)	
O=C(Nc1ccc(Cl)cc1)Nc1nc(-c2sccc2Br)cs1	6.31 µM (active)	
COc1cc(OC)c(OC)cc1/C=C1\CCC/C(=C\c2cc(OC)c(OC)cc2OC)C1=O	3.98 µM (active)	
CCCCn1c(/C=N/Nc2nc3ccccc3[nH]2)nc2ccccc21		-15.3%
COc1ccc(CNC(=O)Nc2nc(C(N)Cc3ccc(Cl)cc3)cs2)cc1 (centres undefined)	28.2 µM (active)	
CCn1c2ccccc2c2cc(/C=C(/C#N)C(N)=S)ccc21	0.447 µM (active)	
COc1ccccc1-n1c(-c2ccccc2)c[n+]2c1CCc1ccccc1-2	7.94 µM (active)	
